BAZ2B inh – blocks human BAZ2B; Q9UIF8; AlphaScreen BAZ2B-H3K14Ac peptide displacement; Potency, µM (top dose mostly 114 µM), for the others: top-dose activity change, negative = inhibition, actives largely listed as inhibitors; hit rate 4.4% among 360,000; AID 504333; also: % is scaled to controls: 0 for no effect and ±100 for the full control effect; nearly all actives have a fitted effect of over 60% in size
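Protein-peptide AlphaScreen: BAZ2B 50 nM, b-H3K14Ac 50 nM, 1x PBS pH 7.4 + 0.01% Tween-20. Preincubation 30 min RT; cpd 30 min RT (top 110 uM); beads 20 min RT, light-protected.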
HP1b chromo inh – HP1-beta chromodomain-methylated histone interaction inhibition; AlphaScreen HP1-beta / biotin-H3K9me3 peptide binding; Potency, µM (highest dose often 114 µM), without a hit: at the top dose activity change, negative = inhibition, usual class: inhibitors; hit rate 0.56% among 390,000; AID 540317; also: nearly all actives have a fitted effect of over 70% in size
Target sequence (P83916 whole entry, looked up): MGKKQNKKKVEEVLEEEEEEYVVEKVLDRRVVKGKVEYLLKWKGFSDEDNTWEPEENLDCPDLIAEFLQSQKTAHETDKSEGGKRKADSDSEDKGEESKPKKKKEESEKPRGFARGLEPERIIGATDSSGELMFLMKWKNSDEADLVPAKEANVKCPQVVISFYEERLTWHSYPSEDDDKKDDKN
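Compound inhibition of the preformed complex between 50 nM HP1-beta and 50 nM biotinylated H3K9me3 peptide was read by AlphaScreen. Buffer was PBS pH 7.4 with 0.01% Tween-20. Incubations ran 30 min at room temperature, with 10 ug/mL donor/acceptor beads.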
GLS inhibitor – inhibitors of human glutaminase (GLS); O94925; Potency, µM (titrated, usually from 45.5 µM), inactives show at the highest dose activity change, negative = inhibition, hits mostly inhibitors; hit rate 0.21% among 410,000; GLS enzymatic activity, qHTS titration; AID 624170; also: % is scaled to controls: 0 for no effect and ±100 for the full control effect
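Compounds were pin-transferred onto hKGA, after which L-glutamine (1 mM solution) and a detection mix of glutamate oxidase, HRP and Amplex Red were added. Initial and 30 min RT fluorescence reads were collected.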
L3MBTL1 block – inhibitors of human L3MBTL1; Q9Y468; AlphaScreen L3MBTL1–H3K9me1 peptide binding; Potency, µM (top dose mostly 57.1 µM), for the others: top-dose activity, negative = inhibition, usual class: inhibitors; hit rate 0.66% among 230,000; also: % is scaled to controls: 0 for no effect and ±100 for the full control effect; nearly all actives have a fitted effect of over 60% in size
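AlphaScreen proximity signal between nickel-chelate acceptor and streptavidin donor beads (final 10 ug/mL) reports binding of 50 nM L3MBTL1 to 75 nM biotin-H3 K9me1 peptide; complex incubated with compounds 30 min at room temperature; cefsulodin titration as control.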
G9a inh – blocks human histone lysine methyltransferase G9a; Q96KQ7; G9a H3K9 monomethylation, AlphaScreen, 2 h; Potency, µM (top dose mostly 102 µM), without a hit: at the top dose activity, negative = inhibition, actives largely listed as inhibitors; hit rate 8.8% among 350,000; AID 504332; also: % is scaled to controls: 0 for no effect and ±100 for the full control effect; nearly all actives have a fitted effect of over 75% in size
Target sequence (Q96KQ7 913-1193 limits assumed): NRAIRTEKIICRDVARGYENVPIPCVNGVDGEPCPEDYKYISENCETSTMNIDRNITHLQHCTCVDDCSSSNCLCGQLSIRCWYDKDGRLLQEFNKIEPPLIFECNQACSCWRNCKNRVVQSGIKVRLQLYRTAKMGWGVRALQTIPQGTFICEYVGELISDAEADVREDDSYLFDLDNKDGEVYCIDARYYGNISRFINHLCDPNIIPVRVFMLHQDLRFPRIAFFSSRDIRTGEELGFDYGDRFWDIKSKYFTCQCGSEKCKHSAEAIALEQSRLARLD
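G9a (20 nM) was preincubated 15 min with compound, then reacted 2 h at room temperature with 500 nM biotin-H3K9 peptide and 20 µM SAM. Monomethyl-H3K9 detected by AlphaScreen using anti-H3K9me1 antibody.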
JMJD2A Tudor – inhibitors of human JMJD2A Tudor domain. hit rate 4.4% among 390,000. AlphaScreen JMJD2A-Tudor / H3K4me3 peptide binding. O75164. Potency, µM (highest dose often 114 µM), without a hit: top-dose activity change, negative = inhibition, usual class: inhibitors; also: % is scaled to controls: 0 for no effect and ±100 for the full control effect; nearly all actives have a fitted effect of over 50% in size
* hit, by the source's call; u = inconclusive; x = no result given; [ ] = another dose, or the depositor's remark. This is a sample that favours compounds with a hit; in the whole collection about 10% have one here. Calls follow the shape of the dose curve; as a rule, active = well fitted curve in the direction sought with a large enough effect; inconclusive = small, poorly fitted or top-dose-only effect, or another doubt; inactive = no such curve, though single readings can be large; an effect the other way counts as inactive or inconclusive. Potency is read from the fitted curve at half-maximal effect.

SMILES	BAZ2B inh	HP1b chromo inh	GLS inhibitor	L3MBTL1 block	G9a inh	JMJD2A Tudor
COc1ccc(S(=O)(=O)NCCN2CCOCC2)cc1[N+](=O)[O-]	-1.3%	-8.7%	0.2%	x	50.1µM*	-18.6%
CC(=O)N1CC[n+]2c(-c3ccc(Cl)cc3Cl)csc21	u	28.0%	3.4%	-2.9%	12.6µM*	-32.5%
Cc1nn(-c2ccccc2)c(N2CCCC2)c1/C=N/Nc1ccc(S(N)(=O)=O)cc1[N+](=O)[O-]	10µM*	39.8µM*	11.5%	u	10µM*	7.08µM*
Cn1c(=O)c2[nH]c(-c3ccccc3)c(O)c2n(C)c1=O	10.6%	26.2%	32.9%	0.8%	2.24µM*	-6.6%
Cc1ccc(C)c2nc3sc(C(=O)O)cc3cc12	-14.5%	37.0%	0.0%	u	39.8µM*	-4.9%
FC(F)(F)c1nc2cc3nc4ccccc4[nH]c3cc2n1	-22.7%	10.7%	0.5%	-23.9%	39.8µM*	-11.9%
O=C(O)c1cccnc1SC1CC(=O)N(c2cccc(C(F)(F)F)c2)C1=O (stereo not given)	8.0%	41.8%	13.2%	11.5%	35.5µM*	-21.3%
Cc1ccc(CN2CCSc3ccc(C(=O)NCc4cccnc4)cc32)cc1	u	-4.7%	21.1%	-1.5%	u	39.8µM*
CC(=O)Oc1ccc(C(=O)[C@H]2[C@H]3C(=O)N(c4ccccc4)C(=O)[C@H]3[C@@H]3C=CC=NN32)cc1	-26.5%	10.8%	12.2%	-2.0%	4.47µM*	-34.0%
O=c1c2ccccc2cnn1Cc1n[nH]c(=S)n1-c1cc(Cl)cc(Cl)c1	-34.2%	21.3%	1.9%	-0.4%	0.398µM*	25.1µM*
COC(=O)c1ccc(C(=O)N2CCCC(Nc3ccc(C(C)C)cc3)C2)cc1 (stereo not given)	u	11.9%	5.9%	x	79.4µM*	u
Cc1ccc(S(=O)(=O)N2CCN(c3nc(-c4cncnc4)nc4ccccc34)CC2)cc1	x	13.1%	x	x	x	-25.2%
Cc1ccc(C2=NOC(=O)/C2=C\c2ccccc2)cc1	x	39.7%	21.4%	x	x	-12.5%
COCCn1cnc2c1-c1ccc(OC)c(c1)OC/C=C\COc1cccc-2c1	x	-25.5%	x	x	x	u
COc1ccc(NC(=S)N2c3ccccc3CC2C)cc1OC (stereo not given)	-36.7%	-4.8%	13.1%	u	50.1µM*	-28.4%
CN1/C(=C\C=C2/SC(=S)N(CC(=O)O)C2=O)C(C)(C)c2ccccc21	28.2µM*	35.5µM*	-22.9%	-24.1%	17.8µM*	u
C(=C\c1ccco1)/c1ccc2ccccc2n1	39.8µM*	u	0.5%	14.1µM*	x	-5.2%
O=C(c1ccco1)N(Cc1cccc([N+](=O)[O-])c1)c1ccc(Br)cc1	50.1µM*	-2.2%	6.2%	-16.8%	x	u
Cc1ccc(NC(=O)C2CCCN(S(=O)(=O)c3cccs3)C2)c(C)c1 (stereo not given)	-16.4%	-4.8%	1.4%	x	-35.6%[59 µM]	-25.6%
CCOC(=O)C1=C(O)C(=O)C(C(=O)OCC)C1 (stereo not given)	x	u	12.9%	x	x	10µM*
COc1ccc(-c2oc3ncn4nc(-c5ccccc5Cl)nc4c3c2-c2ccc(OC)cc2)cc1	-2.5%	18.0%	-1.6%	x	-6.2%[59 µM]	-6.5%
COC(=O)c1cn(C(=O)c2cc(OC)cc(OC)c2)c2ccccc12	3.0%	72.0%	0.2%	0.9%	51.0%	10.4%
COc1ccc(-n2cc(-c3ccccc3)c3c(N4CCOCC4)ncnc32)cc1	u	-14.0%	-1.6%	x	u	u
O=C(OCC#CCSc1nnc(-c2c[nH]c3ccccc23)o1)c1ccc(F)cc1	x	x	x	x	x	-24.5%
CS(=O)(=O)N1CCN(c2ccc([N+](=O)[O-])c(NCc3ccc(Cl)cc3)c2)CC1	u	8.4%	12.0%	7.0%	24.7%[59 µM]	89.1µM*
SMILES	BAZ2B inh	HP1b chromo inh	GLS inhibitor	L3MBTL1 block	G9a inh	JMJD2A Tudor
Cn1cccc1Cc1nnc(SCC(=O)NC2CCCCC2)n1CCc1ccccc1	-38.9%	24.9%	-1.9%	-11.1%	44.7µM*	u
Cc1ccc2nc(-c3ccc(NC(=S)NC(=O)C(C)C)cc3)sc2c1	5.4%	24.5%	-4.3%	x	4.5%[2.33 µM]	-9.5%
CN1N=C2c3ccccc3CCC2C1c1ccc(C(F)(F)F)cc1 (stereo not given)	-17.0%	44.2%	-0.9%	x	5.5%	1.0%
CCC(C)[C@H](NC(=O)N1CC(=O)Nc2ccccc21)C(=O)NC(C)CCc1ccccc1 (stereo not given in full)	u	39.3%	-3.7%	x	u	-12.4%
Cc1ccc(C(=O)N=c2sccn2C)cc1S(=O)(=O)N1CCOCC1	-0.3%	36.7%	1.0%	4.6%	39.8µM*	-8.3%
Cc1nn(C2CCS(=O)(=O)C2)c(C)c1C=O (stereo not given)	9.3%	-13.0%	u	-4.4%	1.3%	12.6µM*
Cc1ccc(C)c(NC(=O)CN(C)C(=O)c2cc([N+](=O)[O-])ccc2N2CCOCC2)c1	1.7%	10.4%	3.6%	-1.6%	19.3%[2.33 µM]	-14.5%
CCN1CCN(c2ccc(S(=O)(=O)N3CCOCC3)cc2NC(=O)c2ccccc2SC)CC1	-4.0%	14.2%	-2.7%	0.3%	31.6µM*	-9.0%
OCCN1CCN(c2nc(NCc3ccco3)c3ccccc3n2)CC1	-9.2%	4.9%	-6.2%	-1.1%	-8.0%[59 µM]	u
Cc1ccc(NC(=O)C2CCN(S(=O)(=O)c3ccc4c(c3)CCCN4C(=O)C3CCC3)CC2)cc1	-0.6%	14.9%[57 µM]	1.2%	x	13.0%[59 µM]	-14.8%
Cc1cc2c(s1)c1cnn(Cc3c(F)ccc(F)c3F)c(=O)c1n2C	x	x	x	x	x	-5.5%
CCCCCCCCCCCCCCCCCCNc1ccn(C2OC(COP(=O)(O)OCC3OC(n4cc(F)c(=O)[nH]c4=O)CC3O)C(O)C2O)c(=O)n1 (stereo not given)	x	-15.0%	-7.3%	x	x	56.2µM*
O=C(Nc1n[nH]c(=S)s1)c1ccco1	u	u	-13.1%	-14.5%	1.41µM*	3.55µM*
N#Cc1c(NC(=O)c2ccccc2)sc2c1CCC2	-2.2%	32.6%	21.1%	x	u	2.5%
CC(=O)Nc1sc(N/N=C/c2ccc(C)cc2)nc1-c1ccc(C)cc1	u	u	-13.4%	-26.0%	u	44.7µM*
CN(C)c1ccc(/C=N/NC(=O)c2ccccc2O)o1	2.5%	8.9%	0.2%	x	28.2µM*	-21.1%
